According to the supplement of paper PMC8728848:
About 410 targets per protein were measured; listed, in parts, are those with the strongest signals and a random draw of the rest.

What was measured:
Assay in all cases: glycan array binding signal (z-score within array); higher = stronger binding
Conditions in all cases: glycan notation: IUPAC condensed, linker removed
[1] = target: Fuc(a1-2)Gal(b1-3)[Fuc(a1-4)]GlcNAc(b1-2)Man(a1-3)[Fuc(a1-2)Gal(b1-3)[Fuc(a1-4)]GlcNAc(b1-2)Man(a1-6)]Man(b1-4)GlcNAc(b1-4)GlcNAc
Outline: (§1)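 Negative Z-scores can be read as non-binding. The Z-score is calculated within each array and then averaged across arrays of one protein sequence at different concentrations or buffers and across linkers. Arrays, 3228 in all, were curated from the Consortium for Functional Glycomics database and kept only where the protein sequence was available.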

[2] = target: Fuc(a1-2)Gal(b1-4)GlcNAc(b1-3)Gal(b1-4)GlcNAc
Outline: as §1

[3] = target: Fuc(a1-2)Gal6S(b1-4)Glc6S
Outline: as §1

[4] = target: Fuc(a1-2)[GalNAc(a1-3)]Gal(b1-4)GlcNAc(b1-3)Gal(b1-4)GlcNAc(b1-3)Gal(b1-4)GlcNAc
Outline: as §1

[5] = target: Fuc(a1-3)[Gal3S(b1-4)]Glc6S
Outline: as §1

[6] = target: Fuc(a1-3)[Neu5Ac(a2-3)]Gal(b1-4)GlcNAc(b1-3)GalNAc
Outline: as §1

[7] = target: Gal(b1-3)GalNAc(a1-3)[Fuc(a1-2)]Gal(b1-4)Glc
Outline: as §1

[8] = target: Gal(b1-3)GalNAc(a1-3)[Fuc(a1-2)]Gal(b1-4)GlcNAc
Outline: as §1

[9] = target: Gal(b1-3)GlcNAc(b1-2)Man(a1-3)[Gal(b1-3)GlcNAc(b1-2)Man(a1-6)]Man(b1-4)GlcNAc(b1-4)[Fuc(a1-6)]GlcNAc
Outline: as §1

[10] = target: Gal(b1-3)GlcNAc(b1-3)Gal(b1-3)GlcNAc
Outline: as §1

[11] = target: Gal(b1-4)GlcNAc(b1-2)Man(a1-3)[Gal(b1-4)GlcNAc(b1-2)Man(a1-6)]Man(b1-4)GlcNAc(b1-4)[Fuc(a1-6)]GlcNAc
Outline: as §1

[12] = target: Gal(b1-4)GlcNAc(b1-3)[Gal(b1-4)GlcNAc(b1-6)]Gal(b1-4)GlcNAc
Outline: as §1

[13] = target: Glc(a1-6)Glc(a1-6)Glc
Outline: as §1

[14] = target: GlcA(b1-6)Gal
Outline: as §1

[15] = target: GlcNAc(a1-6)Gal(b1-4)GlcNAc
Outline: as §1

[16] = target: GlcNAc(b1-2)Man(a1-3)[GlcNAc(b1-2)Man(a1-6)]Man(b1-4)GlcNAc(b1-4)GlcNAc
Outline: as §1

[17] = target: GlcNAc(b1-2)Man(a1-3)[GlcNAc(b1-2)Man(a1-6)]Man(b1-4)GlcNAc(b1-4)[Fuc(a1-6)]GlcNAc
Outline: as §1

[18] = target: GlcNAc(b1-3)[GlcNAc(b1-4)][GlcNAc(b1-6)]GlcNAc
Outline: as §1

[19] = target: GlcNAc(b1-3)[GlcNAc(b1-6)]GalNAc
Outline: as §1

[20] = target: GlcNAc(b1-4)GlcNAc(b1-4)GlcNAc
Outline: as §1

[21] = target: Man(a1-2)Man(a1-3)[Man(a1-2)Man(a1-6)]Man
Outline: as §1

[22] = target: Man(a1-2)Man(a1-3)[Man(a1-2)Man(a1-6)]Man(a1-6)[Man(a1-2)Man(a1-2)Man(a1-3)]Man
Outline: as §1

[23] = target: Neu5Ac(a2-3)Gal(b1-4)GlcNAc(b1-6)[Neu5Ac(a2-3)Gal(b1-3)]GalNAc
Outline: as §1

[24] = target: Neu5Ac(a2-3)Gal(b1-4)[Fuc(a1-3)]GlcNAc(b1-3)Gal(b1-4)GlcNAc
Outline: as §1

[25] = target: Neu5Ac(a2-3)GalNAc(b1-4)GlcNAc
Outline: as §1

[26] = target: Neu5Ac(a2-6)Gal(b1-4)GlcNAc(b1-2)Man(a1-3)[Neu5Ac(a2-6)Gal(b1-4)GlcNAc(b1-2)Man(a1-6)]Man(b1-4)GlcNAc(b1-4)GlcNAc
Outline: as §1

[27] = target: Neu5Ac(a2-6)Gal(b1-4)GlcNAc(b1-2)Man(a1-6)[Man(a1-3)]Man(b1-4)GlcNAc(b1-4)GlcNAc
Outline: as §1

[28] = target: Neu5Ac(a2-8)Neu5Ac(a2-8)Neu5Ac(a2-3)Gal(b1-4)Glc
Outline: as §1

[29] = target: Neu5Ac(b2-6)Gal(b1-4)GlcNAc
Outline: as §1

B1: LcH (Lens culinaris), P02870 (protein)
chain: TETTSFSITKFSPDQQNLIFQGDGYTGKEGLTLTKVSKETGGRALYSTPIHIWDRDTVNVANFVTNGSQVFRESPNGYNVADGFTFFIAPVDTKPQTGGGYLGVFYNGKEYDKTSQTVAVEFDTFYNAAWDPSNKERHIGIDVNSIKSVNTKSWNLQNGVTSYTLNEVVPLKDVVPEWVRIGFSATTGAEFAAQEVHSWSFNSQLGHTSKS
glycan array binding signal (z-score) [1]: -0.091
glycan array binding signal (z-score) [2]: -0.141
glycan array binding signal (z-score) [3]: -0.104
glycan array binding signal (z-score) [4]: -0.108
glycan array binding signal (z-score) [5]: -0.119
glycan array binding signal (z-score) [6]: -0.132
glycan array binding signal (z-score) [7]: -0.147
glycan array binding signal (z-score) [8]: -0.093
glycan array binding signal (z-score) [9]: 14.3
glycan array binding signal (z-score) [10]: -0.142
glycan array binding signal (z-score) [11]: 9.53
glycan array binding signal (z-score) [12]: -0.138
glycan array binding signal (z-score) [13]: -0.098
glycan array binding signal (z-score) [14]: -0.111
glycan array binding signal (z-score) [15]: -0.102
glycan array binding signal (z-score) [16]: 1.2
glycan array binding signal (z-score) [17]: 6.22
glycan array binding signal (z-score) [18]: -0.125
glycan array binding signal (z-score) [19]: -0.082
glycan array binding signal (z-score) [20]: -0.107
glycan array binding signal (z-score) [21]: 1.24
glycan array binding signal (z-score) [22]: 3.73
glycan array binding signal (z-score) [23]: -0.129
glycan array binding signal (z-score) [24]: -0.046
glycan array binding signal (z-score) [25]: -0.118
glycan array binding signal (z-score) [26]: -0.12
glycan array binding signal (z-score) [27]: -0.124
glycan array binding signal (z-score) [28]: -0.138
glycan array binding signal (z-score) [29]: -0.111
